Inconclusive results are not listed. Unmarked numbers belong to inactive results. Calls of active or inactive are those of the source. The call rests on the fitted dose curve; in most records, active means well fitted activation curve with a large enough effect in the repeat runs; inconclusive means weak or mixed curves; inactive means no such curve, though single readings can be large or run the other way.
On the % scale 0 is the no-effect control and ±100 the full control effect; potency means the concentration at half of the fitted maximal effect.

In this assay the target is Nuclear receptor subfamily 1 group I member 2 (Homo sapiens) (UniProt O75469). The assay can be described thus: CYP3A4 induction through human pregnane X receptor (PXR) by small molecules, qHTS assay (AID 1346984). Further: nearly all actives have a fitted effect of over 40% in size. Particulars: DPX-2 HepG2 PXR, CYP3A4-luciferin luminescence, 24 h; series mostly up to 46.1 µM; activation: at the top concentration. An excerpt: National Center for Advancing Translational Sciences [NCATS]
NIH Chemical Genomics Center [NCGC]
U.S. Environmental Protection Agency [EPA]
National Institutes of Environmental Health Sciences [NIEHS]
National Toxicology Program [NTP]
The Pregnane X receptor (PXR), a ligand activated nuclear receptor plays a critical role in the regulation of genes involved in drug metabolism and transporters. Activation of PXR is responsible for unwanted adverse drug reactions. PXR binds xenobiotics and when compounds interact with PXR enhances the expression of CYP3A genes. Identifying the compounds with the potential for PXR activation and CYP3A4 induction can be of importance in improving the efficacy of drugs with less toxicity and avoiding drug-drug interactions.
DPX-2 (Puracyp, Inc.) cell lines, used for screening against human PXR activation has HepG2 cells co-transfected with a PXR response element and a luciferase construct containing CYP3A4 promoter. Increase in luciferase activity can be used to identify the compounds that cause the induction of CYP3A4.
DPX-2 cells were dispensed at 2,000 cells per well in 5uL of assay medium into white, solid-bottom 1536-well plates using a Multidrop Combi dispenser (Thermo Scientific). The assay plates were incubated at 37C for 5hr before transferring 23nL of test compounds dissolved in DMSO and positive control via Pintool station (Wako). The assay plates were incubated at 37C for 24hr. After 24hr compound treatment, 1uL of 3uM (final concentration) P450 substrate (P450-Glo CYP3A4 screening system with Luciferin-IPA, Promega) was added by a Flying Reagent Dispenser (FRD, Aurora Discovery). The assay plates were incubated for 3hr at 37C. Then 5ul One-Glo assay reagent (Promega) was added to each plate by an FRD and following 30 min incubation at room temperature, luciferase activity was quantified on a ViewLux plate reader (Perkin Elmer).
For orientation: Quantitative high-throughput screening tests each substance at several concentrations.
With `COc1ccc(C2C(=O)c3ccccc3C2=O)cc1`, the “activation” value was -3.28%.

In the case of `CCCCCCCCCCCC(=O)OCC(O)CO` (stereo not drawn), the “activation” value is -4.66%.

Consider `Cc1cn([C@H]2C[C@H](F)[C@@H](CO)O2)c(=O)[nH]c1=O`, for which the “activation” value was -9.88%.

`Cc1ccc(S(=O)(=O)NC(=O)NC2CCCCC2)cc1`: the “activation” value was -4.95%.

In the case of `CC(C)Cc1ccc(CC(=O)O)cc1`, the “activation” value is 0.266%.

Take `CC(C)(C(=O)c1cccnc1)c1cccnc1`: the “activation” value was 0.091% [at 20.6 µM].

For the compound `CC(=O)N[C@@H](Cc1ccc(O)cc1)C(=O)O`, the “activation” value is 0.387%.

Consider `Cc1c[nH]c2ccccc12`, for which the “activation” value was -2.65%.

Turning to `CC(=O)OC(C)C[N+](C)(C)C` (stereo not drawn), the “activation” value was -4.05% [at 20.6 µM].

For `CCN(CC)C(=O)/C(C#N)=C/c1cc(O)c(O)c([N+](=O)[O-])c1`, the “activation” value is 17.3%.

In the case of `CC(=O)Oc1cccc(O)c1`, the “activation” value was -4.11%.

Turning to `COc1ccc(-c2cc(C(F)F)nn2-c2ccc(S(N)(=O)=O)cc2)cc1F`, the “activation” value was -3.31%.

For `C[C@@H]1[C@H](O)[C@@H](C)/C=C/C=C\C=C\C=C\C=C\C=C\C=C\[C@H](O[C@@H]2O[C@H](C)[C@@H](O)[C@H](N)[C@@H]2O)C[C@@H]2O[C@](O)(C[C@@H](O)C[C@@H](O)[C@H](O)CC[C@@H](O)C[C@@H](O)CC(=O)O[C@H]1C)C[C@H](O)[C@H]2C(=O)O` (stereo in doubt), the “activation” value was -3.86%.

`CC[C@@H](CO)NCCN[C@@H](CC)CO`: the “activation” value was 6.67% [at 20.6 µM].

Take `CC[C@H]1OC(=O)[C@H](C)[C@@H](O[C@H]2C[C@@](C)(OC)[C@@H](O)[C@H](C)O2)[C@H](C)[C@@H](O[C@@H]2O[C@H](C)C[C@H](N(C)C)[C@H]2O)[C@](C)(O)C[C@@H](C)C(=O)[C@H](C)[C@@H](O)[C@]1(C)O`: the Potency result was “inactive”.

With `COc1ccc(/C=C/C(=O)c2ccc(OC)cc2OC)cc1`, the “activation” value was -0.007%.

As for `CCN(CC)CCOc1ccccc1C(=O)CCc1ccccc1`, the Potency was 14.1 µM (active).

As for `CCN(CC)C(=O)N1CCN(C)CC1`, the “activation” value is -2.68% [at 20.6 µM].

Turning to `C=CC(=O)O`, the “activation” value is 13.2%.

`CCCCC(CC)COS(=O)(=O)O` (stereo not drawn): the “activation” value was -9.62%.

In the case of `CCCCC[C@H](O)/C=C/[C@H]1[C@H](O)CC(=O)[C@@H]1C/C=C\CCCC(=O)O`, the “activation” value was -14.3%.

As to `O=C(O)CCC(=O)c1ccc(-c2ccccc2)cc1`, the “activation” value was -1.5% [at 20.6 µM].

Consider `CNC1CCCN(c2c(F)cc3c(=O)c(C(=O)O)cn(C4CC4)c3c2OC)C1` (stereo not drawn), for which the “activation” value is -1.45%.

Consider `O=c1[nH]c2cc(C(F)(F)F)c(N3CCOCC3)cc2n(CP(=O)(O)O)c1=O`, for which the “activation” value is -7.99%.

On to `COc1cc(NCc2ccc3nc(N)nc(N)c3c2C)cc(OC)c1OC`, for which the “activation” value was 14.1%.

For the compound `CCOC(=O)c1c(N)sc2c1CCN(Cc1ccccc1)C2`, the “activation” value is -5.79%.

For `O=C(Nc1ccc(C(=O)O)c(O)c1)c1ccccc1`, the “activation” value was -21.1%.

As to `COc1ccc(CCN(C)CCCN2CCc3cc(OC)c(OC)cc3CC2=O)cc1OC`, the “activation” value is 6.35%.

For `O=C(NC(Cc1cc(=O)[nH]c2ccccc12)C(=O)O)c1ccc(Cl)cc1` (stereo not drawn), the “activation” value is -2.62%.

As for `O=C(O)CNC(=O)c1ccccc1I`, the “activation” value is 3.89%.

`COc1ccc(C(=O)NCc2ccc(OCCN(C)C)cc2)cc1OC`: the “activation” value was -13.5%.

Turning to `Nc1ccc(S(=O)(=O)NCc2ccccc2)cc1`, the “activation” value was -6.52%.

As for `O=C1CC[C@@H](C(=O)O)N1`, the “activation” value is -0.853%.

Take `CC[C@H]1OC(=O)[C@H](C)[C@@H](O[C@H]2C[C@@](C)(OC)[C@@H](O)[C@H](C)O2)[C@H](C)[C@@H](O[C@@H]2O[C@H](C)C[C@H](N(C)C)[C@H]2O)[C@](C)(O)C[C@@H](C)/C(=N\OCOCCOC)[C@H](C)[C@@H](O)[C@]1(C)O`: the “activation” value was 8.37% [at 20.6 µM].

`c1ccc2sc(SSc3nc4ccccc4s3)nc2c1`: the “activation” value is -6.57%.

For `CC(C)(C)NCC(O)COc1cccc2c1C[C@H](O)[C@H](O)C2` (stereo partly drawn), the “activation” value is -10.3% [at 20.6 µM].

For `CNc1c2c(nn1C)CCCC2`, the “activation” value is 1.09%.

`CCN(CC)CCOC(=O)C(c1ccccc1)c1ccccc1`: the “activation” value was 21.4%.

(Values after PubChem BioAssay (Tox21).)
